Reference: PubChem BioAssay (Tox21)
Unmarked numbers belong to inactive results. Records with an inconclusive call do not appear. A call without a number means that no potency is given here. More than one record can exist for a structure, and the calls need not agree. Calls of active or inactive are those of the source. Unless noted, calls come from the whole dose curve; as a rule, active = well fitted curve in the direction sought with a large enough effect in the repeat runs; inconclusive = weak or mixed curves; inactive = no such curve, though single readings can be large; an effect the other way counts as inactive or inconclusive.

Tests used:
[1] = qHTS assay to test for compound auto fluorescence at 535 nm (green) in HEK293 cells (AID 720680)
[2] = qHTS assay to test for compound auto fluorescence at 460 nm (blue) in HEK293 cell free culture (AID 720681)
Summary of the method: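 Blue fluorescence (Ex 405/Em 460 nm, triamterene-equivalent) was read immediately after pin transfer of compound or DMSO into medium (DMEM, 10% FBS) without cells.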

[3] = qHTS assay to test for compound auto fluorescence at 535 nm (green) in HEK293 cell free culture (AID 720682)
Summary of the method: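 Read-out: 485/535 nm fluorescence intensity, calibrated against fluorescein. Medium only (DMEM + 10% FBS, no cells); test compound or DMSO vehicle added by pintool before plate reading.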

[4] = qHTS assay to test for compound auto fluorescence at 590 nm (red) in HEK293 cell free culture (AID 720683)
Summary of the method: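 Red-channel autofluorescence of compounds in culture medium (DMEM, 10% FBS), no cells, measured at 540/590 nm. Rose Bengal sodium is the reference fluorophore for equivalence.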

[5] = qHTS assay to test for compound auto fluorescence at 590 nm (red) in HepG2 cell free culture (AID 720684)
Summary of the method: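 Plate contents were MEM with 10% FBS plus test compound or DMSO, no cells. Fluorescence was recorded with 540 nm excitation and 590 nm emission.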

[6] = qHTS assay to test for compound auto fluorescence at 535 nm (green) in HepG2 cell free culture (AID 720686)
[7] = qHTS assay to test for compound auto fluorescence at 460 nm (blue) in HepG2 cells (AID 720687)
Summary of the method: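 Blue-channel autofluorescence (Ex/Em 405/460 nm, triamterene-equivalent) was measured after 1 hr compound exposure at 37 C, 5% CO2. Cells were HepG2, plated overnight at 37 C in MEM plus 10% FBS.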

[8] = molecular target: Glucocorticoid receptor (Homo sapiens) (UniProt P04150); test: qHTS assay to identify small molecule agonists of the glucocorticoid receptor (GR) signaling pathway (AID 720691; active = well fitted activation curve with a large enough effect in the signal ratio in the repeat runs, not every such curve was filed as active; the % refers to the signal ratio)
Summary of the method: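 Beta-lactamase reporter activity, read as fluorescence intensity, was measured in GR-bla HeLa cells exposed to compounds for 18 h at 37 C and then loaded with LiveBLAzer B/G FRET substrate for 2 h at room temperature.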

[9] = molecular target: Glucocorticoid receptor (Homo sapiens) (UniProt P04150); test: qHTS assay to identify small molecule antagonists of the glucocorticoid receptor (GR) signaling pathway (AID 720692; active = well fitted inhibition curve with a large enough effect in the signal ratio in the repeat runs, not every such curve was filed as active; the % refers to the signal ratio)
Summary of the method: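 Fluorescence from cleaved LiveBLAzer B/G FRET substrate reports GRE-driven beta-lactamase in HeLa cells; compounds are tested against 5 nM dexamethasone (final) over 18 h at 37 C, substrate incubation 2 h at room temperature.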

[10] = qHTS assay to identify small molecule antagonists of the glucocorticoid receptor (GR) signaling pathway - cell viability counter screen (AID 720693); note: nearly all actives have a fitted effect of over 55% in size
[11] = qHTS assay for identifying genotoxic compounds that show differential cytotoxicity against isogenic chicken DT40 cell lines with known DNA damage response pathways - wild type cell line (AID 743012); note: nearly all actives have a fitted effect of over 60% in size
Summary of the method: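 Quantitative HTS on parental DT40 cells: 40 h compound treatment at 37 C/5% CO2, with viability then determined by CellTiter-Glo luminescence. Values serve as the DNA repair-proficient reference for differential cytotoxicity.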

[12] = qHTS assay for identifying genotoxic compounds that show differential cytotoxicity against isogenic chicken DT40 cell lines with known DNA damage response pathways - Rad54/Ku70 mutant cell line (AID 743015); note: nearly all actives have a fitted effect of over 60% in size
[13] = qHTS assay to identify small molecule antagonists of the androgen receptor (AR) signaling pathway - cell viability counter screen (AID 743033; note: nearly all actives have a fitted effect of over 45% in size)
[14] = qHTS assay to identify small molecule antagonists of the androgen receptor (AR) signaling pathway using the MDA cell line - cell viability counter screen (AID 743041; note: nearly all actives have a fitted effect of over 45% in size; note: potency is the fitted concentration of half-maximal effect)
Summary of the method: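 R1881-driven MDA-kb2 AR-luc cells, 3,000/well, were dosed with library compounds for 16 h; cell health came from CellTiter-Fluor fluorescence in the reporter wells.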

[15] = qHTS assay to test for compound auto fluorescence at 460 nm (blue) in HepG2 cell free culture (AID 720685)
Summary of the method: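 Compound (23 nL) or DMSO pinned into cell-free MEM with 10% FBS; blue fluorescence read at 405/460 nm excitation/emission, expressed as auto-fluorescence equivalency to triamterene.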

[16] = qHTS assay for identifying genotoxic compounds that show differential cytotoxicity against isogenic chicken DT40 cell lines with known DNA damage response pathways - Rev3 mutant cell line (AID 743014); note: nearly all actives have a fitted effect of over 55% in size
[17] = molecular target: Androgen receptor (Homo sapiens) (UniProt P10275); test: qHTS assay to identify small molecule antagonists of the androgen receptor (AR) signaling pathway (AID 743035; active = well fitted inhibition curve with a large enough effect in the signal ratio in the repeat runs, not every such curve was filed as active; the % refers to the signal ratio)
Summary of the method: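 Cell line: GeneBLAzer AR-UAS-bla GripTite (HEK293). Stimulus: R1881 added after compound. Exposure: 16 h, 37C, 5% CO2. Readout: LiveBLAzer B/G FRET fluorescence after 2 h at room temperature.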

[18] = molecular target: Androgen receptor (Homo sapiens) (UniProt P10275); test: qHTS assay to identify small molecule agonists of the androgen receptor (AR) signaling pathway using the MDA cell line (AID 743040; note: nearly all actives have a fitted effect of over 20% in size)
Summary of the method: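 After a 5 h incubation at 37C and 0% CO2, MDA-kb2 reporter cells were dosed with compounds in DMSO and kept 16 h under the same conditions. Luciferase activity was then read as luminescence with ONE-Glo.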

[19] = molecular target: Androgen receptor (Homo sapiens) (UniProt P10275); test: qHTS assay to identify small molecule antagonists of the androgen receptor (AR) signaling pathway using the MDA cell line (AID 743042; note: nearly all actives have a fitted effect of over 55% in size)
Summary of the method: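 Antagonist mode: compounds plus R1881 agonist added to MDA-kb2 AR-luc cells, incubated 16 h at 37C. Luciferase reporter luminescence quantified, with multiplexed CellTiter-Fluor readout for cell viability.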

Glucocorticoid receptor (Homo sapiens), sequence (P04150 whole entry, looked up): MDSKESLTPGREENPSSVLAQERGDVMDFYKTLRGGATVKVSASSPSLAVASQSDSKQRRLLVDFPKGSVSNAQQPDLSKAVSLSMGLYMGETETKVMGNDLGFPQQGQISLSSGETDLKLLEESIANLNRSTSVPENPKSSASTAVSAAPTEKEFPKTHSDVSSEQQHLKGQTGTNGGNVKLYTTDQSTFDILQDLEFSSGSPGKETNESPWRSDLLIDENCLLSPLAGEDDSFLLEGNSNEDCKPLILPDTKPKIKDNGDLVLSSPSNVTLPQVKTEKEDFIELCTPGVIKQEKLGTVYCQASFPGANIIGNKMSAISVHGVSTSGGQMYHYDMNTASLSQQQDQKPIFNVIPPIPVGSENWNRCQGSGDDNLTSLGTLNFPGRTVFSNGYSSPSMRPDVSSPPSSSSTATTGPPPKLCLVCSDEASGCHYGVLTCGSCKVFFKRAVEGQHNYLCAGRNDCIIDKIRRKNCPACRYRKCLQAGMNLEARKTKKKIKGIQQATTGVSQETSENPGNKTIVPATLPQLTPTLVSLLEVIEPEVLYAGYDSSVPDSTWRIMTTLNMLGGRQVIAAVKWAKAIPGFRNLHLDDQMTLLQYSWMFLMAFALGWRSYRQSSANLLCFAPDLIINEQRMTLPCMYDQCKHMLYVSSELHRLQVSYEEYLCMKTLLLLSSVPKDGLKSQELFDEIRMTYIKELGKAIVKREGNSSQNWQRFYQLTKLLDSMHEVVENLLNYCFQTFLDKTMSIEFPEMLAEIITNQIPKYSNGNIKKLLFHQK
Androgen receptor (Homo sapiens), sequence (P10275 whole entry, looked up): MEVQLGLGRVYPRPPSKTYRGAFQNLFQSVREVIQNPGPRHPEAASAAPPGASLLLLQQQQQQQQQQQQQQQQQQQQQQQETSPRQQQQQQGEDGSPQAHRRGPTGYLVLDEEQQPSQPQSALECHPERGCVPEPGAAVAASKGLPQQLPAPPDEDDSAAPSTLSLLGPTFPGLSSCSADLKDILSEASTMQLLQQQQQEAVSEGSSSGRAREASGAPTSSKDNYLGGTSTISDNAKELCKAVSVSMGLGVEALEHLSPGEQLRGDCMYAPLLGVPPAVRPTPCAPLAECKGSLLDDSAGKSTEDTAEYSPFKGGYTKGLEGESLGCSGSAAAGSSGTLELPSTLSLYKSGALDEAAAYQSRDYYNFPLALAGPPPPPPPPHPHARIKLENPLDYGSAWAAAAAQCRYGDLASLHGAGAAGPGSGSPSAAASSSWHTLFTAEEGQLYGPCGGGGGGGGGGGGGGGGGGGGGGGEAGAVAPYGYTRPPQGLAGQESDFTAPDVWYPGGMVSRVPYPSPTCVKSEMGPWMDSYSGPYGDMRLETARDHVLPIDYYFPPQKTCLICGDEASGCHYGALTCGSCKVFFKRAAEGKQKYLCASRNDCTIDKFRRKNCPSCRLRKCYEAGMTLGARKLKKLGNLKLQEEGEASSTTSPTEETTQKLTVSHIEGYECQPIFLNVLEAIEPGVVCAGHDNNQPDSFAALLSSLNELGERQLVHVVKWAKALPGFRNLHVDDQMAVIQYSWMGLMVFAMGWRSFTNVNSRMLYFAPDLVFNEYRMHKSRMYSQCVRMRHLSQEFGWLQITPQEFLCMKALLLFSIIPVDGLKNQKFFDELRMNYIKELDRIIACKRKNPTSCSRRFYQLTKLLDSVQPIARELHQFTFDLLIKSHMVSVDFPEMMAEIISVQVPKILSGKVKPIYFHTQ

SMILES: CN(C)CC/C=C1/c2ccccc2COc2ccc(CC(=O)O)cc21
- outcome [1]: inactive
- outcome [2]: inactive
- outcome [3]: inactive
- outcome [4]: inactive
- outcome [5]: inactive
- outcome [6]: inactive
- outcome [7]: inactive
- Potency [8]: inactive
- outcome [9]: inactive
- outcome [10]: inactive
- Potency [11]: inactive
- Potency [12]: inactive
- outcome [13]: inactive
- Potency [14]: inactive

SMILES: N#Cc1ccccc1O
- outcome [1]: inactive
- outcome [2]: inactive
- outcome [4]: inactive
- outcome [5]: inactive
- outcome [15]: inactive
- outcome [6]: inactive
- outcome [7]: inactive
- Potency [8]: inactive
- outcome [9]: inactive
- outcome [10]: inactive
- Potency [11]: inactive
- Potency [16]: inactive
- Potency [12]: inactive
- outcome [13]: inactive
- Potency [14]: inactive

SMILES: C=CC/C=C/C
- outcome [1]: inactive
- outcome [2]: inactive
- outcome [3]: inactive
- outcome [4]: inactive
- outcome [5]: inactive
- outcome [6]: inactive
- outcome [7]: inactive
- Potency [8]: inactive
- outcome [9]: inactive
- outcome [10]: inactive
- Potency [11]: inactive
- Potency [12]: inactive
- outcome [13]: inactive
- Potency [14]: inactive

SMILES: COC(=O)c1ccccc1C(=O)O
- outcome [1]: inactive
- outcome [2]: inactive
- outcome [3]: inactive
- outcome [4]: inactive
- outcome [5]: inactive
- outcome [6]: inactive
- outcome [7]: inactive
- Potency [8]: inactive
- outcome [9]: inactive
- outcome [10]: inactive
- Potency [16]: inactive
- Potency [12]: inactive
- outcome [13]: inactive
- Potency [14]: inactive

SMILES: O=S(=O)(O)c1ccc2c(N=Nc3ccc(S(=O)(=O)O)c4ccccc34)c(O)c(S(=O)(=O)O)cc2c1
- outcome [1]: inactive
- outcome [2]: inactive
- outcome [3]: inactive
- outcome [4]: inactive
- outcome [5]: inactive
- outcome [6]: inactive
- outcome [7]: inactive
- outcome [10]: inactive
- Potency [11]: inactive
- outcome [13]: inactive
- Potency [14]: 22.1 µM (active)
- viability change, negative = cytotoxic [14]: -3.01% [at 8.47 µM]

SMILES: Cc1c(C(=O)c2c[nH]n(C)c2=O)ccc(S(C)(=O)=O)c1C1=NOCC1
- outcome [1]: inactive
- outcome [2]: inactive
- outcome [3]: inactive
- outcome [4]: inactive
- outcome [5]: inactive
- outcome [6]: inactive
- outcome [7]: inactive
- Potency [8]: inactive
- outcome [10]: inactive
- Potency [11]: inactive
- Potency [16]: inactive
- Potency [12]: inactive
- outcome [13]: inactive
- outcome [17]: inactive
- Potency [18]: inactive
- Potency [14]: inactive
- outcome [19]: inactive

SMILES: CCCCCCCCCCOC(C)=O
- outcome [1]: inactive
- outcome [2]: inactive
- outcome [3]: inactive
- outcome [4]: inactive
- outcome [5]: inactive
- outcome [6]: inactive
- outcome [7]: inactive
- Potency [8]: inactive
- outcome [9]: inactive
- Potency [11]: inactive
- Potency [12]: inactive
- outcome [13]: inactive
- Potency [14]: inactive

SMILES: CC(C)OC(=O)CCC(=O)OC(C)C
- outcome [1]: inactive
- outcome [2]: inactive
- outcome [3]: inactive
- outcome [4]: inactive
- outcome [5]: inactive
- outcome [7]: inactive
- Potency [8]: inactive
- outcome [9]: inactive
- outcome [10]: inactive
- Potency [11]: inactive
- Potency [12]: inactive
- outcome [13]: inactive
- Potency [14]: inactive

SMILES: C=C(C)c1cccc(C(C)(C)N=C=O)c1
- outcome [1]: inactive
- outcome [2]: inactive
- outcome [3]: inactive
- outcome [4]: inactive
- outcome [5]: inactive
- outcome [15]: inactive
- outcome [7]: inactive
- Potency [8]: inactive
- outcome [10]: inactive
- outcome [13]: inactive
- Potency [14]: inactive

SMILES: CN1CCOC(c2ccccc2)c2ccccc2C1 (stereo unspecified)
- fluorescence, % of fluorescein [1]: -0.0031% [at 18.6 µM]
- fluorescence, % of fluorescent control [2]: -0.103% [at 18.6 µM]
- activity change [3]: -0.0245% [at 18.6 µM]
- fluorescence, % of fluorescent control [4]: -0.107% [at 18.6 µM]
- fluorescence, % of Rose Bengal [5]: 0.115% [at 18.6 µM]
- fluorescence, % of fluorescein control [6]: 0.0063% [at 18.6 µM]
- fluorescence, % of fluorescent control [7]: 0.0046% [at 18.6 µM]
- outcome [10]: inactive
- Potency [16]: inactive
- Potency [14]: inactive

SMILES: Cc1ccc(C)c([N+](=O)[O-])c1
- outcome [1]: inactive
- outcome [2]: inactive
- outcome [3]: inactive
- outcome [4]: inactive
- outcome [5]: inactive
- outcome [6]: inactive
- outcome [7]: inactive
- Potency [8]: inactive
- Potency [11]: inactive
- Potency [16]: inactive
- Potency [12]: inactive
- outcome [13]: inactive
- Potency [14]: inactive

SMILES: CC(N)CCCC(C)(C)O (stereo unspecified)
- outcome [1]: inactive
- outcome [2]: inactive
- outcome [3]: inactive
- outcome [4]: inactive
- outcome [5]: inactive
- outcome [6]: inactive
- outcome [7]: inactive
- Potency [8]: inactive
- outcome [9]: inactive
- outcome [10]: inactive
- Potency [11]: inactive
- Potency [16]: inactive
- Potency [12]: inactive
- outcome [13]: inactive
- Potency [14]: inactive

SMILES: CCCCCCCCCCCCCCCCCC#N
- outcome [1]: inactive
- outcome [2]: inactive
- outcome [4]: inactive
- outcome [5]: inactive
- outcome [15]: inactive
- outcome [6]: inactive
- outcome [7]: inactive
- Potency [8]: inactive
- outcome [9]: inactive
- outcome [10]: inactive
- Potency [11]: inactive
- Potency [16]: inactive
- Potency [12]: inactive
- outcome [13]: inactive
- Potency [14]: inactive
